{"source": "PubChem BioAssay (Tox21)", "note": "Inconclusive results are not listed. A call without a number means that no potency is given here. Activity calls are given as the source filed them. Calls come from the whole dose curve. Potency is the fitted concentration of half-maximal effect.", "data": [{"target": "Retinoic acid receptor RXR-alpha (Homo sapiens) (UniProt P19793)", "sequence (P19793 whole entry, looked up)": "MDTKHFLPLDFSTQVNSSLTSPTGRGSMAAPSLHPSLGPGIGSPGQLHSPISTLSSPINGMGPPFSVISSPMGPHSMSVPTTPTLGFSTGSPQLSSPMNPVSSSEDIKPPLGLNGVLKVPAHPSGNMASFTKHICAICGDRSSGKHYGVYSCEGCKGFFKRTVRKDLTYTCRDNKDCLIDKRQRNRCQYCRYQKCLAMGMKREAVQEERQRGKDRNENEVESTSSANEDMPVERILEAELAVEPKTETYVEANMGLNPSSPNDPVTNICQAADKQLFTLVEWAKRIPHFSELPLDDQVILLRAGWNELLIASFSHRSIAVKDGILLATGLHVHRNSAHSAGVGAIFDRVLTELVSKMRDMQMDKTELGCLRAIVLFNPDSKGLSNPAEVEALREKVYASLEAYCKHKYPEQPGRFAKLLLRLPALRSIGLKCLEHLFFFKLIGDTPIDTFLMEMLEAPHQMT", "assay": "qHTS assay to identify small molecule agonists of the RXR signaling pathway (AID 1159527); note: nearly all actives have a fitted effect of over 35% in size", "settings": "HEK293T RXRa-UAS-bla, beta-lactamase ratio, 16 h; series mostly up to 76.8 µM", "from_the_text": "U.S. Tox21 Program National Center for Advancing Translational Sciences [NCATS] NIH Chemical Genomics Center [NCGC] U.S. Environmental Protection Agency [EPA] National Institutes of Environmental Health Sciences [NIEHS] National Toxicology Program [NTP] U.S. Food and Drug Administration [FDA] Tox21 Assay Overview: The Retinoid X receptor (RXR), a nuclear hormone receptor expressed in liver, spleen, placenta, epidermis, central nervous system. These receptors are able to form homo and heterodimers with other nuclear receptors and due to this heterodimerizing ability, RXR functions as master regulators producing diverse physiological effects. Three subtypes of RXR exist; alpha, beta and gamma. Retinoid X receptor alpha (RXR-alpha) has potential roles in metabolic signaling pathways, skin alopecia, dermal cysts, cardiac development, insulin sensitization etc. Therefore screening environmental chemicals on RXR-alpha signaling can be used for the studies focused on such therapeutic applications. For quantification of RXR-alpha ligands signaling, GeneBLAzer RXR alpha-UAS-bla HEK 293T (Life Technologies, Carlsbad, CA) cells containing a beta-lactamase reporter-gene under control of Retinoid X receptor-alpha response element were used to screen Tox21 10K library.\nTox21 Assay Protocol Summary: RXR-alpha HEK 293T cells were dispensed at 2,000 cells/6 uL of assay medium containing 2% charcoal-stripped FBS using a Multidrop Combi (ThermoFisher Scientific, Waltham, MA) dispenser. The assay was performed in black wall/clear-bottom 1536-well plates (Greiner Bio-One North America Inc. Monroe, NC). 9-cis retinoic acid was used as a positive control in the agonist mode screen. After the assay plates were incubated at 37 C and 5% CO2 for 5 hr, 23 nL of compounds dissolved in DMSO, positive controls or DMSO only were transferred to the assay plate by a Pintool station (Kalypsys, San Diego, CA). The assay plates were incubated at 37 C and 5% CO2 for 16 hr. One uL of LiveBLAzer B/G FRET substrate (Life Technologies) was added using a Flying Reagent Dispenser (Aurora Discovery, San Diego, CA) and the plates were incubated at room temperature for 2 hr. Fluorescence intensity (405 nm excitation, 460/530 nm emission) was measured using an Envision plate reader (PerkinElmer, Shelton, CT).", "values": [{"molecule": "C[Si]1(C)N[Si](C)(C)N[Si](C)(C)N1", "Potency": "inactive"}, {"molecule": "Cc1ccc(C(=O)C(=O)O)cc1C", "Potency": "inactive"}, {"molecule": "C=CCOc1c(Br)cc(C(C)(C)c2cc(Br)c(OCC=C)c(Br)c2)cc1Br", "Potency": "inactive"}, {"molecule": "CCCOCCOCCOCCO", "Potency": "inactive"}, {"molecule": "O=C(O)/C=C/c1ccccc1", "Potency": "inactive"}, {"molecule": "CC(C)COC(=O)CC(C(=O)OCC(C)C)S(=O)(=O)O", "note": "(stereo not given)", "Potency": "inactive"}, {"molecule": "COc1ccc(/C=N/NC(=O)c2ccncc2)cc1OC", "Potency": "inactive"}, {"molecule": "CCOC(=O)C(=O)c1csc(NC=O)n1", "Potency": "inactive"}, {"molecule": "CC(=O)OC(C)(C)Cc1ccccc1", "Potency": "inactive"}, {"molecule": "Cc1cccc(NC(=S)N(C)C)c1", "Potency": "inactive"}, {"molecule": "SCCSCCS", "Potency": "inactive"}, {"molecule": "C=C(C)C(=O)OCCCCCCOC(=O)C(=C)C", "Potency": "inactive"}, {"molecule": "BrC/C=C/CBr", "activation": "4.67% [at 15.8 µM] (inactive)"}, {"molecule": "O=C(COCCOCCOCC(=O)Nc1c(I)cc(I)c(C(=O)O)c1I)Nc1c(I)cc(I)c(C(=O)O)c1I", "Potency": "inactive"}, {"molecule": "CCC(=O)c1ccc(O)cc1", "Potency": "inactive"}, {"molecule": "C=CC(C)(O)CC/C=C(\\C)CC", "note": "(stereo not given)", "Potency": "inactive"}, {"molecule": "CCCCC(=O)N(C)C", "Potency": "inactive"}, {"molecule": "Cc1oc(=O)oc1CN1CCN(c2cc3c(cc2F)c(=O)c(C(=O)O)c2n3C(C)S2)CC1", "note": "(stereo not given)", "Potency": "inactive"}, {"molecule": "N#CCCOCCOCCC#N", "Potency": "inactive"}, {"molecule": "FC(F)(F)/C(=N\\OCC1OCCO1)c1ccc(Cl)cc1", "Potency": "inactive"}, {"molecule": "CCCCCCCCOC(C)=O", "Potency": "inactive"}, {"molecule": "CC(=O)N(CC(O)CO)c1c(I)c(C(=O)NCC(O)CO)c(I)c(C(=O)NCC(O)CO)c1I", "note": "(stereo not given)", "Potency": "inactive"}, {"molecule": "CC(C)(c1ccc(Oc2ccc3c(c2)C(=O)OC3=O)cc1)c1ccc(Oc2ccc3c(c2)C(=O)OC3=O)cc1", "Potency": "13.7 µM (active)"}, {"molecule": "CCOC(=O)CCc1ccccc1", "Potency": "inactive"}, {"molecule": "CCCC(C)CC", "note": "(stereo not given)", "Potency": "inactive"}, {"molecule": "CC1CCC(C(C)(C)S)C(=O)C1", "note": "(stereo not given)", "Potency": "inactive"}, {"molecule": "CCCCC[Si](OCC)(OCC)OCC", "Potency": "inactive"}, {"molecule": "CCCCOC(=O)C(C)OC(=O)CCC", "note": "(stereo not given)", "Potency": "inactive"}, {"molecule": "CN(C)CCOCCN(C)CCO", "Potency": "inactive"}, {"molecule": "CCC(C)N", "note": "(stereo not given)", "Potency": "inactive"}, {"molecule": "COCC(=O)Nc1c(I)c(C(=O)NCC(O)CO)c(I)c(C(=O)N(C)CC(O)CO)c1I", "note": "(stereo not given)", "Potency": "inactive"}, {"molecule": "O=C1OC(=O)c2ccccc21", "Potency": "inactive"}, {"molecule": "C=CCOc1c(Br)cc(Br)cc1Br", "Potency": "inactive"}, {"molecule": "CCOC(=O)C(C)(C)C", "Potency": "inactive"}, {"molecule": "O=C(O)CCNC(=O)c1ccccc1", "Potency": "inactive"}, {"molecule": "C=CCOC(=O)c1ccc(C(=O)OCC=C)c(C(=O)OCC=C)c1", "Potency": "inactive"}, {"molecule": "CC(=O)/C=C/c1ccco1", "Potency": "inactive"}, {"molecule": "CC(Cl)COP(=O)(OCC(C)Cl)OCC(C)Cl", "note": "(stereo not given)", "Potency": "inactive"}, {"molecule": "CCCCCCCCCCCCCCCCI", "activation": "7.13% [at 15.8 µM] (inactive)"}, {"molecule": "CC(=O)Nc1ncc([N+](=O)[O-])s1", "Potency": "inactive"}]}]}
